Screens from PubChem.
The list is not random: actives were taken first. Their share in the collection is about 1.3%.
pAkt inh – inhibitors of Akt phosphorylation. Neuro2A IGF-stimulated pAkt S473 HTRF, 20 min; hits give low values. activity change, % for hits at 50 µM. actives 0.32% (n = 360,000); in the data active = activity change below about -80%; inconclusive = mostly about -51% to -80%; note: % is set by controls: 0 for no effect and ±100 for the full control effect
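Single-point screen (50 µM final compound) in Neuro2A cells stimulated 20 min with 6 nM IGF at 37 deg C. After lysis, Ser473-phosphorylated Akt read by HTRF (ex 330 nm, em 615/665 nm) as the 665/615 ratio.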
RXFP1 antag – RXFP1 (human) relaxin receptor antagonism | Q9HBX9 | HEK293-RXFP1, relaxin-stimulated cAMP HTRF, 30 min; hits give low values | activity change, negative = inhibition, % at 57.5 µM | actives 0.59% (n = 350,000) | AID 1259400;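 active = activity change of -60% or lower, but not beyond a set lower limit; inconclusive = change between -60% and -40%, or beyond the set limit; inactive = change above -40%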; note: % is set by controls: 0 for no effect and ±100 for the full control effect
Target sequence (Q9HBX9 whole entry, looked up): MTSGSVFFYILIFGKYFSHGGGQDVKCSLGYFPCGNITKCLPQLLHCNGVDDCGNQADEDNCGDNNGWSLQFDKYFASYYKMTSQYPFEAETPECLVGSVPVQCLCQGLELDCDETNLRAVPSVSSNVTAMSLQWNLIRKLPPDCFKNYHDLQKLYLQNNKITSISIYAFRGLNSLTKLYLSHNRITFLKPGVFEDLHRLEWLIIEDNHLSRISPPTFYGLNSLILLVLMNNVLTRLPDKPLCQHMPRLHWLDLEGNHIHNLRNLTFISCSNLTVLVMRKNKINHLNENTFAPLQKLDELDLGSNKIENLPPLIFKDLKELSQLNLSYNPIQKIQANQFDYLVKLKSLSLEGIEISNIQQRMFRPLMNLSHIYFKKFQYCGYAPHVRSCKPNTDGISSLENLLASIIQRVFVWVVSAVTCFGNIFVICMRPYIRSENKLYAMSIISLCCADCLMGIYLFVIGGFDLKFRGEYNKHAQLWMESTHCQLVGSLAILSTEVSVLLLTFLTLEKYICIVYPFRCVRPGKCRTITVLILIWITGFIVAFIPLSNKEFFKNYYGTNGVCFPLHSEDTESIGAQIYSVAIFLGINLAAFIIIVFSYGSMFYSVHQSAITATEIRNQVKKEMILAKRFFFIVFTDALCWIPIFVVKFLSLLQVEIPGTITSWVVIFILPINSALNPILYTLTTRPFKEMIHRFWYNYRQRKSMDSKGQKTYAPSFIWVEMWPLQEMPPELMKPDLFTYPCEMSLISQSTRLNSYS
gsp antag – antagonists of gsp mutant (McCune-Albright syndrome); gsp-mutant cells, cAMP HTRF, 30 min; Potency, µM (titrated, usually from 76.9 µM), inactives show at the top dose activity change, negative = inhibition, hits mostly inhibitors; actives 0.4% (n = 340,000); AID 624288; calls by dose curve; cell line not stated here;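 note: intracellular cAMP measured with PDE inhibitor Ro 20-1724 present during compound exposure; potency is the fitted concentration of half-maximal effect; % is set by controls: 0 for no effect and ±100 for the full control effect; nearly all actives have a fitted effect of over 65% in size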
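Measurement of cellular cAMP by homogeneous time-resolved fluorescence following a 30 min compound exposure at 37C. The PDE inhibitor […] was present throughout; the assay buffer was DPBS with 0.05% BSA and 0.005% Tween 20.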
RXFP1 agonist – RXFP1 (human) receptor agonism. Q9HBX9. AID 2676. Potency, µM (top dose mostly 57.5 µM), for the others: top-dose activation, actives largely listed as activators. HEK293T-RXFP1 cAMP TR-FRET, 30 min; response scale: percent of porcine relaxin response, buffer zero. actives 0.3% (n = 370,000); active = well fitted activation curve with a large enough effect; inconclusive = small, poorly fitted or top-dose-only effect; note: potency is the fitted concentration of half-maximal effect; % is set by controls: 0 for no effect and ±100 for the full control effect; nearly all actives have a fitted effect of over 60% in size
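cAMP rise read by TR-FRET after 30 min, 37C compound exposure (up to 58 uM) in RXFP1-transfected HEK293 cells with Ro 20174 present. EC50 from Hill-equation fits, with 29 nM porcine relaxin as 100% and buffer as basal.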
TSHR antag – blocks TSH signaling through the human TSH receptor | activity change, negative = inhibition, % at 11.5 µM | actives 0.2% (n = 330,000) | TSHR-expressing cells, TSH-stimulated cAMP HTRF, 2 h; hits give low values;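 active = activity change below a set negative limit, meaning inhibition stronger than a set level, cut at about -70% in these data; inconclusive = activity change between two set negative limits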; note: % is set by controls: 0 for no effect and ±100 for the full control effect
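Inhibition of cAMP made by TSHR-expressing cells under TSH stimulation (4nM final, EC80; 2 h, 37 deg C) is quantified with a one-step lysis HTRF kit, anti-cAMP cryptate versus cAMP-d2.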
gsp ag – gsp mutant agonism | gsp mutant cells, cAMP HTRF, 30 min | Potency, µM (doses to about 76.9 µM), for inactives: at the top dose activation (cAMP increase), hits mostly activators | actives 0.13% (n = 340,000); active = well fitted activation curve with a large enough effect; inconclusive = small, poorly fitted or top-dose-only effect, or another doubt; inactive = no such curve, though single readings can be large or run the other way; cell line not stated here;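 note: phosphodiesterase inhibitor Ro 20-1724 added with compounds to block cAMP breakdown; potency is the fitted concentration of half-maximal effect; nearly all actives have a fitted effect of over 60% in size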
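Cells in DMEM/10% FBS with G418 were pretreated with compounds in DMSO plus […] (300 uM stock) for 30 min at 37C. cAMP was measured by HTRF (cAMP-d2 plus anti-cAMP antibody-K) after 30 min at room temperature.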
* marks the source's active call; other numbers are inactive results; [ ] = dose if it differs, or a comment.

Screening COc1ccc(NC(=O)NCc2cccnc2)c(OC)c1 returned pAkt inh inactive, RXFP1 antag -3, gsp antag inconclusive, RXFP1 agonist -4%, TSHR antag -2 and gsp ag inconclusive.
`COc1ccc(/C(C)=N/N=C(N)N)c(OC)c1` gave pAkt inh inactive, RXFP1 antag 12, gsp antag 14%, RXFP1 agonist 1%, TSHR antag 6 and gsp ag -15%.
Screening Cc1ccc(C)c(N2CCN(C(=O)c3cc4ccc5cccnc5c4[nH]3)CC2)c1 returned RXFP1 antag -33 and RXFP1 agonist 4%.
Screening COc1ccc(S(=O)(=O)N2CC(C(=O)O)Oc3ccc(CC(=O)O)cc32)cc1 (stereo unspecified) returned pAkt inh -123%*, RXFP1 antag 5, gsp antag 15%, RXFP1 agonist 2%, TSHR antag 4 and gsp ag 10%.
Screening Cc1ccc(-c2cn(-c3ccccc3)c(=S)[nH]2)cc1C returned pAkt inh inactive, RXFP1 antag -77*, gsp antag 0%, RXFP1 agonist -1%, TSHR antag 16 and gsp ag 9%[15.4 µM].
For NC(=S)N/N=C/c1ccc(-n2nncc2-c2ccc(Cl)cc2)cc1 the results were pAkt inh inactive, RXFP1 antag -73*, gsp antag -12%, RXFP1 agonist 1% and gsp ag 7%.
For CCOc1ccccc1NC(=O)CSc1ccc2nnc(-c3cccnc3)n2n1 the results were pAkt inh inactive, RXFP1 antag -2, gsp antag 3%, RXFP1 agonist inconclusive, TSHR antag -5 and gsp ag 24%[15.4 µM].
Screening Cc1cnc(NC(=O)c2ccc3c(c2)C(=O)N(Cc2ccco2)C3=O)s1 returned pAkt inh -120%*, RXFP1 antag -14, gsp antag -8%, RXFP1 agonist 0%, TSHR antag -9 and gsp ag -4%.
`COc1ccc(NS(=O)(=O)c2ccc3c(c2)NC(=O)CCS3)cc1Cl` gave pAkt inh inactive, RXFP1 antag -1, gsp antag 16%, RXFP1 agonist -1%, TSHR antag -11 and gsp ag -13%.
For CC(=O)OCP(C)(=O)COC(C)=O the results were pAkt inh -121%*, RXFP1 antag -4, gsp antag 5%, RXFP1 agonist 1%, TSHR antag 6 and gsp ag 17%.
`CCOC(=O)N1CCN(c2ncnc3c2[nH]c2ccc(F)cc23)CC1` gave pAkt inh inactive, RXFP1 antag -3, gsp antag inconclusive, RXFP1 agonist 1%, TSHR antag -27 and gsp ag -29%.
Screening N#CCC(=O)N1CCN(Cc2ccc3c(c2)OCO3)CC1 returned pAkt inh inactive, RXFP1 antag 4, gsp antag -9% and gsp ag 15%.
For COc1ccccc1NC(=S)NC1CCCCC1 the results were pAkt inh inactive, RXFP1 antag 13, gsp antag 1%, RXFP1 agonist 3%, TSHR antag 39 and gsp ag 20µM*.
For CCN(CC)c1nc(-c2nn[nH]n2)nc(N(CC)CC)n1 the results were pAkt inh inactive, RXFP1 antag 0, gsp antag 40µM*, RXFP1 agonist 3%, TSHR antag -4 and gsp ag inconclusive.
`CCCC(=O)Nc1ncnc2c1ncn2[C@@H]1O[C@@H]2COP(=O)(O)O[C@H]2[C@H]1OC(=O)CCC` gave pAkt inh inactive, gsp antag 39%, RXFP1 agonist 0.16µM* and TSHR antag 254.
`CCn1c(SCc2ccccc2F)nc(=O)c2c(C(=O)OC)cc(C3CC3)nc21` gave RXFP1 antag -102* and RXFP1 agonist 0%.
For COc1cc(OC)cc(C(=O)Nc2c(C)nn(-c3ccccc3)c2C)c1 the results were pAkt inh inactive, RXFP1 antag -6, gsp antag 14%, RXFP1 agonist 0%, TSHR antag -7 and gsp ag -19%.
Screening Cc1ccc(S(=O)(=O)N(CC(O)Cn2c3ccccc3c3ccccc32)c2cccc(C(=O)N(C)C)c2)cc1 (stereo unspecified) returned RXFP1 agonist 7%.
`CCCOc1ccc(C2=NNC(c3cccs3)=Nc3ccc(OC)cc32)cc1` gave pAkt inh -125%*, RXFP1 antag 5, gsp antag -5%, RXFP1 agonist 0%, TSHR antag 11 and gsp ag -1%.
Cc1c(Cl)cccc1NC(=O)CSC(C)c1nc2ccccc2c(=O)[nH]1 (stereo unspecified) was read as pAkt inh inactive, RXFP1 antag -9, gsp antag -6%, RXFP1 agonist 1%, TSHR antag 7 and gsp ag -11%[15.4 µM].
Screening COc1ccc(-c2cc(C(=O)Nc3c(C)nn(Cc4ccc(F)cc4)c3C)no2)cc1OC returned RXFP1 antag -4 and RXFP1 agonist 2%.
For CC1(C)O[C@@H]2C[C@H]3[C@@H]4CCC5=CC(=O)C=C[C@]5(C)[C@@H]4[C@@H](O)C[C@]3(C)[C@]2(C(=O)CO)O1 the results were RXFP1 antag -4.
CC1(C)Cc2c(sc3ncnc(NN)c23)CO1 was read as pAkt inh inactive, RXFP1 antag 9, gsp antag 5%, RXFP1 agonist 13µM*, TSHR antag 14 and gsp ag inconclusive.
For COc1ccc(OC)c2[nH]c(=O)c(CCNC(=O)c3ccc(S(=O)(=O)N4CCCCC4)cc3)cc12 the results were pAkt inh inactive, gsp antag 6%, RXFP1 agonist -1%, TSHR antag -6 and gsp ag -40%.
`CC1C(=O)N2CCCc3cc(S(=O)(=O)N4CCN(c5ccccc5F)CC4)cc1c32` (stereo unspecified) gave pAkt inh inactive, RXFP1 antag inconclusive, gsp antag 1%, RXFP1 agonist 1%, TSHR antag 43 and gsp ag 1%.
Cc1ccc(S(=O)(=O)N2CCCC(C(=O)NC3CCCC3)C2)cc1Cl (stereo unspecified) was read as pAkt inh inactive, RXFP1 antag 12, gsp antag 7%, RXFP1 agonist 0%, TSHR antag -84* and gsp ag 9%[15.4 µM].
O=C1CCCN1CC(O)CS(=O)(=O)c1ccc(Cl)cc1 (stereo unspecified) was read as pAkt inh inactive, RXFP1 antag 26, gsp antag 11%, RXFP1 agonist -5%, TSHR antag 3 and gsp ag 10%.
For COc1ccc(Cn2c(=O)c3cccnc3n(Cc3cccc(OC)c3)c2=O)cc1 the results were RXFP1 agonist -2%.
Screening O=c1cc(NC2CCCCCC2)[nH]c(=O)[nH]1 returned pAkt inh -112%*, RXFP1 antag -9, gsp antag -2%, RXFP1 agonist -2%, TSHR antag 8 and gsp ag 4%.
